Assay [1] in a line: APR_HepG2_CellCycleArrest_24hr: Apredica 24-hour HepG2 Assay for Cell Cycle Arrest (AID 2282905).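 Note: cell cycle arrest scored as ratio of 2N to 4N nuclear DNA content.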 Particulars: imaging, actives raise or lower the signal. In short, it runs like this:
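Compounds at 0.39–200 uM (0.5% DMSO) for 24 h, then fixed and Hoechst 33342 stained. Cell-cycle analysis of nuclear DNA content by high-content imaging, fitted bidirectionally versus DMSO.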

Assay [2] is described as follows: APR_HepG2_NuclearSize_24hr: Apredica 24-hour HepG2 Assay for Nuclear Size (AID 2282907). The conditions noted are these: high-content imaging, actives raise or lower the signal. Summed up:
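HepG2 cells exposed 24 h to compounds at 0.39–200 uM (0.5% DMSO), fixed, Hoechst 33342 stained and imaged at 20x; nuclear diameter measured by automated image analysis, fitted bidirectionally against DMSO controls.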

A short description of assay [3]: APR_HepG2_CellLoss_24hr: Apredica 24-hour HepG2 Assay for Cell Loss (AID 2282908).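 For AC50: fit in both directions so a hit may be cell loss or gain.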 Particulars: high-content imaging. In short, it runs like this:
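HepG2 cells exposed 24 hr to 0.39–200 uM compound in duplicate at 0.5% v/v final DMSO. Cells fixed in 3.7% formaldehyde and Hoechst 33342-stained. Cell number came from nuclear imaging at 20x. Bidirectional fit versus DMSO.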

Assay [4] can be described thus: APR_HepG2_MicrotubuleCSK_24hr: Apredica 24-hour HepG2 Assay for Microtubule CSK Stabilty (AID 2282909). Particulars: HepG2 microtubule cytoskeleton imaging, actives raise or lower the signal. Summed up: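 HepG2 cells were treated 24 hr with compound at 0.39–200 uM in duplicate (0.5% DMSO final), then fixed and permeabilized. Alpha-tubulin immunofluorescence was imaged by high-content microscopy, with bidirectional fitting against DMSO and taxol as positive control.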

Assay [5] can be described thus: APR_HepG2_MitoticArrest_24hr: Apredica 24-hour HepG2 Assay for Mitotic Arrest (AID 2282910). The conditions noted are these: high-content imaging, actives raise or lower the signal. In short, it runs like this: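 HepG2 human liver cells were exposed to compounds at 0.39–200 uM (10 concentrations, duplicate) in 0.5% v/v DMSO for 24 hr, then fixed and immunostained for phospho-histone H3 with Hoechst 33342. Mitotic arrest came from HCS fluorescent imaging, fitted bidirectionally against DMSO.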

Assay [6] can be described thus: APR_HepG2_MitoMembPot_24hr: Apredica 24-hour HepG2 Assay for Mitochondrial Membrane Potential (AID 2282911). Particulars: imaging, actives raise or lower the signal. In short, it runs like this: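 Human hepatoma HepG2 cultures received ten compound concentrations up to 200 uM for 24 hr. Membrane-potential dye signal, captured by automated fluorescence microscopy, was scored for gain or loss against DMSO controls.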

Assay [7] in a line: APR_HepG2_MitoMass_24hr: Apredica 24-hour HepG2 Assay for Mitochondrial Mass (AID 2282912). The conditions noted are these: high-content imaging, actives raise or lower the signal. Summed up:
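HepG2 cells exposed 24 hr to 0.39–200 uM compound, 0.5% v/v DMSO, in duplicate. Stained before fixation with 250 nM MitoTracker Red CMXRos for 30 min, then imaged at 20x with Hoechst nuclei. Fitted in both directions against DMSO.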

Assay [8] can be described thus: APR_HepG2_p53Act_24hr: Apredica 24-hour HepG2 Assay for p53 Activation (AID 2282913).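 Note: p53 protein immunofluorescence averaged per cell in HepG2 with Hoechst nuclei.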 The conditions noted are these: high-content imaging, actives raise or lower the signal. In short, it runs like this: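 Automated fluorescence imaging quantifies p53 immunostaining in HepG2 cells after a 24 hr exposure (0.39–200 uM, duplicate, 0.5% DMSO). Nuclei are located by Hoechst 33342 staining.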

A short description of assay [9]: APR_HepG2_CellLoss_72hr: Apredica 72-hour HepG2 Assay for Cell Loss (AID 2282915). Particulars: high-content imaging. In short, it runs like this:
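HepG2 cells were exposed for 72 hr to compounds at 0.39–200 uM (ten concentrations, duplicate) in 0.5% v/v final DMSO. Nuclei were stained with Hoechst 33342 after 3.7% formaldehyde fixation, imaged at 20x, and counted; fits bidirectional versus DMSO.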

Assay [10] is described as follows: APR_HepG2_CellCycleArrest_72hr: Apredica 72-hour HepG2 Assay for Cell Cycle Arrest (AID 2282914). The conditions noted are these: high-content imaging, actives raise or lower the signal. In short, it runs like this:
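Cell cycle arrest in HepG2 was scored from nuclear DNA content after 72 hr compound treatment (0.39–200 uM). Activity, either gain or loss, was fitted against the DMSO baseline.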

The source made the active and inactive calls. Rule for the calls: active = hit-call score of the fitted dose curve at least 0.9, where 1 is the maximum; inactive = score below 0.9.

Our source for the outcome and AC50 values is PubChem BioAssay (EPA / NIEHS).

Broadly, the AC50 is the midpoint of the concentration-response curve, whichever way the signal moves.

Regarding `Cc1ccc(S(=O)(=O)O)cc1C`, the compound was classed as inactive in assay [1], in assay [2], in assay [3], in assay [4], in assay [5] and in [6]. Moreover, the compound was called inactive in assay [7] and in assay [8]. Further, in [9], the AC50 is 0.0391 µM (active).
As to `CCCCCCc1ccc(O)cc1O`, the AC50 in assay [1] is 89.8 µM (active); in assay [3], 103 µM (active); in assay [5], 95.4 µM (active); in assay [6], 46.1 µM (active); in assay [7], 125 µM (active); in assay [8] it was 104 µM (active). For the same compound, the AC50 in assay [9] was 71.5 µM (active). Also, the compound was classed as inactive in [2], in [4] and in [10].
For `CC(C)=CCC/C(C)=C\CO`, the compound was classed as inactive in [1], in assay [2], in [3], in assay [4], in assay [5] and in assay [6]. For the same compound, the outcome in assay [7], in assay [8], in [10] and in [9] was inactive.
As to `O=P(OC(CCl)CCl)(OC(CCl)CCl)OC(CCl)CCl`, the outcome in assay [1], in assay [4], in assay [6] and in [8] was inactive. The AC50 in assay [2] is 48 µM (active); in [3], 55.6 µM (active); in assay [5] it was 44.9 µM (active); in assay [7], 49.4 µM (active); in assay [10], 49.1 µM (active); in [9], 47.1 µM (active).
As for `CC(C)c1cccc(C(C)C)c1N1C(=O)c2ccc(O)cc2C1=O`, the AC50 in assay [1] was 6.15 µM (active); in [3], 87.5 µM (active); in [5], 4.05 µM (active); in [6], 32.7 µM (active); in assay [7], 164 µM (active); in assay [8], 46.7 µM (active). The AC50 was 7.16 µM (active) in [10] and 57.7 µM (active) in assay [9]. Also, the compound was classed as inactive in assay [2] and in [4].
`CN(C)c1ccc(N=NS(=O)(=O)O)cc1`: the concentration at half-maximal activity (AC50) in assay [1] is 86.9 µM (active); in assay [10], 54.3 µM (active); in [9] it was 71.7 µM (active). The compound was classed as inactive in assay [2], in [3], in assay [4], in [5], in [6] and in assay [7]. In addition, the call in assay [8] was inactive.
In the case of `C[C@](N)(Cc1ccc(O)c(O)c1)C(=O)O`, the result in assay [1], in assay [2], in [3], in assay [4], in assay [5] and in assay [6] was inactive. Besides, the outcome in assay [7], in [8] and in [9] was inactive.
As for `COCCOCCOCCOC`, the outcome in assay [1], in [2], in assay [3], in [4], in assay [5] and in [6] was inactive. Also, the outcome in assay [7], in assay [8], in assay [10] and in assay [9] was inactive.
`Oc1ccc2c(c1)-c1ccccc1C2`: the outcome in assay [1], in [2], in assay [4] and in assay [6] was inactive. The concentration at half-maximal activity (AC50) in assay [3] was 100 µM (active); in assay [5], 116 µM (active); in [7], 111 µM (active); in [8], 100 µM (active); in assay [10], 124 µM (active); in assay [9], 86.1 µM (active).
Consider `On1ccccc1=S`, for which the result in assay [1], in [2], in assay [3], in assay [5], in assay [6] and in assay [7] was inactive. For the same compound, the AC50 in assay [8] is 19.6 µM (active); in assay [10] it was 8.36 µM (active); in assay [9], 5.34 µM (active).
Regarding `CCn1nc(Cc2ccccc2)cc1C1CCN(C[C@H]2C[C@H](N(C)[C@@H](C(=O)O)C(C)C)C[C@@H]2c2cccc(F)c2)CC1`, the half-maximal activity concentration (AC50) in [1] is 46.3 µM (active); in assay [9], 90.9 µM (active). Further, the compound was called inactive in assay [2], in assay [3], in assay [4], in assay [5], in assay [6] and in [7]. Moreover, in [8], the call was inactive.
Regarding `O=C1CCC(N2C(=O)c3ccccc3C2=O)C(=O)N1` (stereo not given), the call in [1], in assay [2], in [3], in assay [4], in assay [5] and in [6] was inactive. The compound was classed as inactive in assay [7], in assay [8] and in [9].
Regarding `CC(C)=CCCC(C)=CC=O`, the result in assay [1], in [2], in assay [3], in assay [4], in assay [5] and in assay [6] was inactive. In addition, the compound was classed as inactive in assay [7], in assay [8] and in assay [9].
In the case of `Cc1ccc(O)cc1`, the compound was classed as inactive in assay [1], in assay [2], in assay [3], in [4], in [5] and in [6]. Moreover, the call in assay [7], in [8] and in assay [9] was inactive.
As to `Nc1nc2ncc(CNc3ccc(C(=O)N[C@@H](CCC(=O)O)C(=O)O)cc3)nc2c(=O)[nH]1`, the compound was classed as inactive in assay [1], in [2], in assay [3], in [5], in [6] and in assay [7]. The result in [8], in [10] and in [9] was inactive.
Regarding `CNS(=O)(=O)c1cc(C(=O)N2CCC(CCN3C4CCC3CC(n3c(C)nc5ccccc53)C4)(c3cccc(F)c3)CC2)c(Cl)cc1F` (stereo not given), the compound was classed as inactive in assay [1], in assay [2] and in [6]. Moreover, the AC50 is 62.9 µM (active) in assay [3]; 52 µM (active) in assay [4]; 40.9 µM (active) in assay [5]; 62.7 µM (active) in assay [7]; 72.7 µM (active) in assay [8]; 24 µM (active) in assay [9].
On to `O=C(OC[C@H]1O[C@@H](OC(=O)c2cc(O)c(O)c(OC(=O)c3cc(O)c(O)c(O)c3)c2)[C@H](OC(=O)c2cc(O)c(O)c(OC(=O)c3cc(O)c(O)c(O)c3)c2)[C@@H](OC(=O)c2cc(O)c(O)c(OC(=O)c3cc(O)c(O)c(O)c3)c2)[C@@H]1OC(=O)c1cc(O)c(O)c(OC(=O)c2cc(O)c(O)c(O)c2)c1)c1cc(O)c(O)c(OC(=O)c2cc(O)c(O)c(O)c2)c1`, for which the call in [1], in assay [2], in [3], in assay [4] and in assay [5] was inactive. The AC50 in assay [6] is 26.4 µM (active); in [7], 23.9 µM (active); in [8], 20.8 µM (active); in assay [9], 21.4 µM (active).
`O=C(O)c1cc(N=Nc2ccc(S(=O)(=O)Nc3ccccn3)cc2)ccc1O`: the call in assay [1], in [2], in assay [3], in assay [5], in [7] and in assay [8] was inactive. Besides, the call in assay [10] and in assay [9] was inactive. The half-maximal activity concentration (AC50) in assay [6] is 95.9 µM (active).
In the case of `CCOC(=O)COc1ccc2c(c1)CC(NCC(O)c1cccc(Cl)c1)CC2` (stereo not given), the result in assay [1], in assay [2], in assay [4] and in [6] was inactive. For the same compound, the AC50 in [3] was 84.4 µM (active); in assay [5] it was 28.7 µM (active); in assay [7] it was 41.5 µM (active); in assay [8], 30.6 µM (active); in assay [9] it was 71.4 µM (active).
Consider `O=C1OC(=O)C2C3C=CC(C3)C12` (stereo not given), for which the outcome in [1], in assay [2], in assay [3], in [4], in assay [5] and in [6] was inactive. Moreover, the outcome in assay [7], in assay [8] and in assay [9] was inactive.
In the case of `CCCCCCCCO`, the compound was classed as inactive in [1], in assay [2], in [3], in assay [4], in assay [5] and in assay [6]. The compound was classed as inactive in assay [7], in [8] and in [9].
For `C=CC(=C)CCC=C(C)C`, the compound was called inactive in assay [1], in assay [2], in assay [3], in assay [4], in [5] and in assay [6]. Moreover, the outcome in assay [7], in assay [8] and in assay [9] was inactive.
